Measurements reported in PubChem BioAssay AID488920 (Sanford-Burnham Center for Chemical Genomics, 2010).
A number with no mark means an inactive call. Rule as the data show it: active = IC50 below about 3 µM; inactive = the rest.

Assay: luminescence signal interference by compounds, dose response, artefact control for SENP inhibitor project, biochemical (AID 488920)
Settings: luminescence interference counterscreen, spectral interferers
In the case of `CCC(C)NC(=O)c1c(N)n(CCCOC)c2nc3ccccc3nc12` (stereo not drawn), the IC50 is reported as > 5 µM. In the case of `CCOC(=O)c1c(NS(=O)(=O)c2ccccc2)n(CCCOC)c2nc3ccccc3nc12`, the IC50 is reported as > 5 µM. For `COc1cc2c(cc1OC)-c1c(OC)c(OC)cc3c1C(C2)N(C)CC3` (stereo not drawn), the IC50 was > 5 µM.
